Phagocyt inh = macrophage phagocytosis inhibition. J774A.1 macrophage IgG-bead phagocytosis, imaging. inhibition, % at 5 µM. 110,000 tested, 0.07% active;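 active means inhibition above the mean of the plate negative controls plus 5 SD, cut at about 13% in these data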;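 further: phagocytic index as fraction of beads internalized from green versus red external bead signal; plate controls were DMSO negative control for no effect and cytochalasin-D positive control for full effect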
S1P2 ag = S1P2 (human) receptor agonism; activation, % at 4.5 µM; 97,000 tested, 0.46% active; S1P2-expressing cell line, agonist reporter read-out; O95136; in the data active means activation above about 16%;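 further: 0% = vehicle low control and 100% = maximal reference agonist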
Target sequence (O95136 whole entry, looked up): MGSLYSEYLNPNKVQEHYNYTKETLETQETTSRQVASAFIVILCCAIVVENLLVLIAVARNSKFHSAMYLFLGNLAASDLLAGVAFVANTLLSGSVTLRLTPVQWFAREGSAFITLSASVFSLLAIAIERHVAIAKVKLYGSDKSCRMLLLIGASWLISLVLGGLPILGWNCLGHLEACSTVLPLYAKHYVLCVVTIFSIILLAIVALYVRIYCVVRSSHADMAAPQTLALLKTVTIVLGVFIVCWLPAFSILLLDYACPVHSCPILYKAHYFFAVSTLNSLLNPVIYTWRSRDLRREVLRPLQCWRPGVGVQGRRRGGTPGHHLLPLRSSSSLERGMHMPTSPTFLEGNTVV
Calb biofilm kill = kills Candida albicans biofilms | C. albicans biofilm + clotrimazole, Alamar Blue | inhibition, % at 6 µM | 85,000 tested, 0.14% active;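 active means inhibition above 20%; inactive means inhibition below 20%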;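 further: preformed 24 hr biofilms exposed to compound for 48 hr; 0% = biofilm without compound and 100% = blank killed by clotrimazole plus chlorhexidine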
S1P2 blocker = antagonists of human S1P2 receptor; 97,000 tested, 0.21% active; cell-based S1P2 antagonist assay, inhibition at 5 uM; O95136; inhibition, % at 5 µM; in the data active means inhibition above about 45%;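 further: CRE beta-lactamase reporter cells expressing human S1P2 stimulated with S1P; 0% = agonist at EC80 alone and 100% = agonist plus reference antagonist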
GALR2 ag = GALR2 (human) receptor agonism | GALR2-expressing cells, agonist activation read-out | activation, % (test concentration not listed) | 140,000 tested, 0.48% active | AID 803; in the data active means activation above about 5%, passing the limit was not always enough;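 further: 0% = vehicle buffer wells and 100% = reference agonist at full effect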
GALR2 blocker = GALR2 (human) receptor antagonism | O43603 | GALR2-expressing cells, antagonist mode | inhibition, % at 4 µM | 140,000 tested, 0.39% active | AID 828;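 further: cells stimulated with galanin 1-16 at roughly its EC80; 0% = agonist challenge control and 100% = basal control without agonist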
GALR2 blk conf = GALR2 (human) antagonism confirmed; shares compounds with GALR2 blocker; GALR2-expressing cells, antagonist mode, inhibition; inhibition, % at 4 µM; 480 tested, 60% active; AID 866;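 further: cells stimulated with galanin at about its EC80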
BLA inh counter = inhibits beta-lactamase reporter in GALR2 antagonist counterscreen; 480 tested, 36% active; inhibition, % at 4.2 µM; shares compounds with GALR2 blocker; AID 867; CHO NFAT-BLA reporter, beta-lactamase FRET, thapsigargin-stimulated;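 active means inhibition above the mean inhibition across tested compounds plus 3 SD, cut at about 27% in these data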;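 further: 0% = 500 nM thapsigargin stimulated wells and 100% = unstimulated BSA only wells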
Starred values were filed as active, the others as inactive. Only some compounds are listed: those with a hit (about 1.3% of all), similar ones and a draw of the others. Unless noted, no stated cut-off is given here; in the data, active means inhibition above about 27%; inactive means the rest.

O=C1CCN2C=Nc3cccc4ccc1c2c34 was read as Phagocyt inh 1.7, S1P2 ag -4.9, S1P2 blocker 2.9, GALR2 ag -0.5, GALR2 blocker 29.3*, GALR2 blk conf 19.6 and BLA inh counter 21.1.
For COc1ccc(NC(=O)CSc2nc(N)c(C#N)cc2C#N)cc1 the results were Phagocyt inh -0.7, S1P2 ag -0.9, S1P2 blocker -0.8, GALR2 ag 0.1 and GALR2 blocker -4.4.
`O=C(NC1CC1)c1ccc2c(c1)C1C3CCC(C3)C1C(c1ccccc1)N2` (stereo not drawn) gave Phagocyt inh -2.0, GALR2 ag -1.6 and GALR2 blocker -3.2.
For COc1ccc(COc2cc(-c3cccc(OC)c3)nc3ccc(NC(=O)c4ccc(N(C)C)cc4)cc23)cc1 the results were GALR2 ag -2.8, GALR2 blocker 27.1*, GALR2 blk conf 16.4 and BLA inh counter 9.8.
`CCOC(=O)N1CCN(C(=O)c2ccc(NC(=O)c3ccc(C)cc3)cc2)CC1` gave Phagocyt inh -0.6, S1P2 ag -7.1, Calb biofilm kill 0.3, S1P2 blocker -2.0, GALR2 ag 1.1, GALR2 blocker 28.0*, GALR2 blk conf 30.5* and BLA inh counter 19.1.
Screening COc1cc(CO)cc(Br)c1OCC(=O)N1CCCCC1 returned Phagocyt inh -1.2, Calb biofilm kill 7.2, GALR2 ag -1.4 and GALR2 blocker 2.9.
`Cc1ccc(-n2c(Cl)c(Cl)nc(Cl)c2=O)cc1` gave Phagocyt inh -3.4, GALR2 ag 1.6, GALR2 blocker 81.2*, GALR2 blk conf 92.1* and BLA inh counter 98.6*.
Screening O=C(/C=C/c1ccc(Cl)c([N+](=O)[O-])c1)Nc1ccc(NC(=O)c2ccco2)cc1 returned Phagocyt inh -12.5, GALR2 ag -0.9, GALR2 blocker 32.7*, GALR2 blk conf 17.8 and BLA inh counter 1.9.
CCC(C(=O)N1CCN(c2ccccc2OC)CC1)c1ccccc1 (stereo not drawn) was read as Phagocyt inh 10.9, GALR2 ag -0.8 and GALR2 blocker -0.8.
`O=C(NS(=O)(=O)c1ccccc1)c1ccccc1O` gave Phagocyt inh -0.3, S1P2 ag -10.6, Calb biofilm kill 8.9, S1P2 blocker 12.7, GALR2 ag -0.4 and GALR2 blocker 1.2.
Screening COc1cccc(-c2nnc(-c3ccc(C(F)(F)F)cc3)o2)c1OC returned S1P2 ag -1.4, Calb biofilm kill -3.0, S1P2 blocker 12.0, GALR2 ag -2.1 and GALR2 blocker -3.3.
O=C(O)/C(=C/c1ccco1)NC(=O)c1ccccc1 was read as Phagocyt inh -7.0, GALR2 ag 0.1 and GALR2 blocker 0.8.
`CCC1(C(=O)OC)NC(c2ccco2)C2C(=O)N(c3ccc(C)cc3)C(=O)C21` (stereo not drawn) gave Phagocyt inh -2.2, S1P2 ag -4.6, Calb biofilm kill 10.0, S1P2 blocker 0.2, GALR2 ag -2.7, GALR2 blocker 29.7*, GALR2 blk conf 7.4 and BLA inh counter 1.8.
Screening COc1ccc(CN2C(=S)NC(C)(C)CC2(C)O)cc1 (stereo not drawn) returned Phagocyt inh -1.1, GALR2 ag -0.4 and GALR2 blocker 0.6.
Screening Cc1nc2sccn2c1-c1csc(NCc2ccccc2)n1 returned S1P2 ag -7.0, Calb biofilm kill -1.3, S1P2 blocker 40.7, GALR2 ag -1.8, GALR2 blocker 27.2*, GALR2 blk conf 23.7 and BLA inh counter -1.3.
`CC1=C/C(=N\OS(=O)(=O)c2ccccc2)C(C)=CC1=O` gave Phagocyt inh 3.4, S1P2 ag -4.3, S1P2 blocker 97.9*, GALR2 ag -3.3, GALR2 blocker 63.4*, GALR2 blk conf 74.3* and BLA inh counter 35.5*.
`Cc1ccc(-n2c(C)cc(/C=N/Nc3ccc([N+](=O)[O-])cn3)c2C)cc1` gave Phagocyt inh -0.3, S1P2 ag -2.5, S1P2 blocker 7.5, GALR2 ag -0.9 and GALR2 blocker -25.9.
For CC(=O)c1cccc(NS(=O)(=O)c2ccc(N/C=C/C(=O)c3ccc(F)cc3)cc2)c1 the results were Phagocyt inh -6.4, GALR2 ag 0.2 and GALR2 blocker 2.6.
COc1ccc(OC)c(-n2nnnc2SCC(=O)NCCc2ccccc2)c1 was read as Phagocyt inh -0.3, S1P2 ag -7.5, Calb biofilm kill 6.3, S1P2 blocker -11.6, GALR2 ag -0.4 and GALR2 blocker 8.9.
Screening CCOc1cc(/C=N/NC(=O)c2cccc([N+](=O)[O-])c2)ccc1OS(=O)(=O)c1ccccc1 returned S1P2 ag -6.5, S1P2 blocker -4.1, GALR2 ag -2.2 and GALR2 blocker 8.0.
COc1cc(C(=O)O/N=C2/C=C(C)C(=O)C=C2C)cc(OC)c1OC was read as Phagocyt inh -1.2, GALR2 ag 1.1 and GALR2 blocker -4.4.
Screening Cc1ccc(C(=O)NC(=S)N2CCN(c3ccccc3F)CC2)cc1 returned Phagocyt inh -1.1, GALR2 ag -0.4 and GALR2 blocker -3.4.
CC(C)c1ccc(/C=N/Nc2cc(N3CCOCC3)nc(N3CCOCC3)n2)cc1 was read as Phagocyt inh -7.9, GALR2 ag 0.3 and GALR2 blocker -4.7.
`CC1=C(C)/C(=N\OS(=O)(=O)c2ccc(C)cc2)C=CC1=O` gave Phagocyt inh 4.0, GALR2 ag -0.7, GALR2 blocker 85.2*, GALR2 blk conf 70.3* and BLA inh counter 64.0*.
`CCC1C/C(=C\c2cccnc2)C(=O)/C(=C/c2cccnc2)C1` (stereo not drawn) gave Phagocyt inh -4.4, GALR2 ag -2.6, GALR2 blocker 36.2*, GALR2 blk conf 45.7* and BLA inh counter 20.7.
CC(=O)Nc1ccc(NC(=S)Nc2ccccc2)cc1 was read as Phagocyt inh -0.3, S1P2 ag -6.7, S1P2 blocker -4.2, GALR2 ag -2.4 and GALR2 blocker 8.3.
For N#CC(C#N)=C1C=CC=CN1/C(=C\c1ccco1)C(=O)c1ccc(Cl)cc1 the results were GALR2 ag -0.5, GALR2 blocker 67.6*, GALR2 blk conf 60.1* and BLA inh counter 71.0*.
Screening O=C1C=CC(=O)N1CCCCCCN1C(=O)C=CC1=O returned Phagocyt inh 4.8, GALR2 ag -3.0, GALR2 blocker 86.2*, GALR2 blk conf 78.1* and BLA inh counter 95.3*.
N#Cc1cc(Oc2cccc3cccnc23)c(-n2nnc3ccccc32)cc1C#N was read as Phagocyt inh 1.3, S1P2 ag -5.8, Calb biofilm kill 1.4, S1P2 blocker -1.7, GALR2 ag -5.8, GALR2 blocker 39.3*, GALR2 blk conf 18.4 and BLA inh counter 13.5.

Bioassay records (PubChem BioAssay)
